Yeast superoxide – lowers age-related superoxide in aged yeast cells; S. cerevisiae aged cells, superoxide DHE fluorescence; hits give low values; superoxide response (% of plate mean), % at 10 µM; 330,000 tested, 0.18% active; AID 2690;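 active = superoxide response under a set limit, about three screen SD below normal, cut at about 65% in these data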;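 also: yeast aged for seven days with compound at 30 °C before DHE staining; 100% = average MFI of all compound-treated wells on the plate with controls excluded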
TIM10 inh – growth inhibitors of TIM10 yeast strain. S. cerevisiae TIM10 strain growth, BacTiter-Glo luminescence, 24 h. inhibition, % at 10 µM. 330,000 tested, 1.4% active. AID 463195;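 active = inhibition of 40% or more at the single tested concentration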;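 also: wild-type TIM10 isogenic control strain grown at permissive 25 °C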
tim23-1 inh – tim23-1 yeast growth inhibition | S. cerevisiae tim23-1 growth, BacTiter-Glo luminescence, 24 h | inhibition, % at 20 µM | 330,000 tested, 1.3% active | AID 463212;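 active = growth inhibition of the mutant yeast at or above 50%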;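 also: temperature-sensitive mutant grown at 25 °C; plate controls were DMSO-treated mutant yeast for no effect and medium wells lacking yeast for full effect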
tim10-1 inh – tim10-1 yeast growth inhibition | S. cerevisiae tim10-1 ts strain growth, BacTiter-Glo, 24 h | inhibition, % at 20 µM | 330,000 tested, 2.2% active | AID 463190;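 active = inhibition of at least 40%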;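 also: mutant grown at 25 °C; 0% = DMSO wells with yeast and 100% = wells holding no yeast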
NALP3 yeast inh – blocks the NALP3 inflammasome reconstituted in yeast. inhibition, % at 10 µM. Yeast reconstituted NLRP3/ASC/caspase-1, beta-gal luminescence, 24 h. 330,000 tested, 0.39% active;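 active = inhibition of 50% or more; inactive = inhibition below 50%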;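 also: plate controls were induced DMSO wells for no effect and uninduced yeast grown without galactose for full effect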
tim10-1 conf – tim10-1 yeast growth inhibition, confirmed; S. cerevisiae tim10-1 ts strain growth, BacTiter-Glo, 24 h; 7,400 tested, 56% active; shares compounds with tim10-1 inh; AID 463213; inhibition, % at 20 µM;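 active = inhibition of yeast growth at or above a set limit in either of two repeat tests at 20 µM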;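 also: tim10-1 mutant grown at permissive 25 °C to find synthetic lethal compounds; 0% = DMSO yeast wells and 100% = medium wells without yeast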
tim10 confirm – TIM10 yeast growth inhibition, confirmed. shares compounds with TIM10 inh. S. cerevisiae tim10 strain growth, BacTiter-Glo luminescence, 24 h. inhibition, % at 10 µM. 4,600 tested, 63% active. AID 463215;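 active = inhibition of yeast growth at or above a set limit in either of two replicates at 10 µM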;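 also: this counterscreen used the strain with wild-type TIM10; 0% = yeast with DMSO and 100% = medium wells lacking yeast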
tim23-1 confirm – tim23-1 yeast growth inhibition, confirmed; shares compounds with tim23-1 inh; S. cerevisiae tim23-1 growth, BacTiter-Glo luminescence, 24 h; 4,400 tested, 83% active; AID 463218; inhibition, % at 20 µM;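 active = inhibition above about 39% in either of two replicate wells at 20 µM, limit read from the data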;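 also: temperature-sensitive tim23-1 mutant grown at 25 °C; 0% = DMSO wells with yeast and 100% = medium wells without yeast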
Numbers without * were called inactive; x = no result given. The list is not random: actives were taken first. Their share in the collection is about 3.8%.

SMILES | Yeast superoxide | TIM10 inh | tim23-1 inh | tim10-1 inh | NALP3 yeast inh | tim10-1 conf | tim23-1 confirm | others
Cc1nn(CCCC(=O)N2CCN(c3ccc(F)cc3)CC2)c(C)c1[N+](=O)[O-] | 81 | 2 | 5 | 15 | 6 | x | x
CC1C/C(=C/c2ccco2)C(=O)/C(=C/c2ccco2)C1 (stereo unspecified) | 100 | 34 | 54* | 54* | 3 | 32* | 43*
CCOc1ccc(Nc2nc(N)c3ccccc3n2)cc1 | 99 | 46* | 57* | 62* | 39 | 65* | 65* | tim10 confirm=50*
CCOc1ccc(C(=O)/C=C/c2cn(CN3CCN(C)CC3)c3ccccc23)cc1 | 108 | 39 | 68* | 40* | 37 | 20 | 51*
Cc1ccc(C(=O)Nc2nc(-c3cccnc3)cs2)o1 | 96 | 4 | -4 | -11 | 7 | x | x
Cc1cc2n(n1)C(c1ccc(O)cc1)Nc1ccccc1-2 (stereo unspecified) | 90 | 55* | 50* | 54* | 9 | 46* | 54* | tim10 confirm=48*
COc1ccc(-c2nnc(SCC(=O)N3CCCC3)o2)c(OC)c1 | 107 | 8 | 6 | -13 | -2 | x | x
COc1cc(SC)ccc1C(=O)N1CCCCCC1 | 108 | 11 | 16 | 19 | 19 | x | x
Cn1c(=O)c(C(=O)NCCO)c(O)c2ccccc21 | 102 | 5 | 36 | -10 | 14 | x | x
Nn1cc(-c2ccccc2)nc1SCC(=O)Nc1ccc(S(N)(=O)=O)cc1 | 96 | 12 | 10 | 17 | 6 | x | x
Cc1cc(C)cc(N(C(C)C(=O)N2CCCC2)S(C)(=O)=O)c1 (stereo unspecified) | 101 | -3 | 8 | 8 | 11 | x | x
COc1ccc(CC(=O)NNC(=S)Nc2ccccc2)cc1Cl | 104 | 1 | 3 | 8 | 16 | x | x
O=S(=O)(NCCSCc1ccc(Cl)c(Cl)c1)c1ccc2c(c1)OCCO2 | 103 | 53* | 55* | 47* | 12 | 33* | 49* | tim10 confirm=36*
Cc1cc(C)c(C(=O)C(C)OC(=O)c2ccc(Cl)nc2)cc1C (stereo unspecified) | 109 | -22 | 18 | -4 | 26 | x | x
CCOc1cccc(OCCCNCCCOC)c1 | 100 | 0 | 16 | -10 | -6 | x | x
Cc1ccc(C(=O)N2CCN(c3cccc(C)c3C)CC2)o1 | 105 | 8 | 26 | 22 | 19 | x | x
CC(=O)c1ccc(OC(=O)CCc2ccccc2)cc1 | 102 | 6 | 24 | 9 | 2 | x | x
Cc1cc(OCC(=O)N(C)C2CCCCC2)ccc1Cl | 90 | -2 | 22 | 23 | 12 | x | x
Cc1ccc(-c2nc(-c3ccc(Cl)cc3)sc2CC(=O)O)c(C)c1 | 140 | 8 | 15 | 3 | 10 | x | x
COc1ccc(C2/C=C\CN(C(=O)Nc3ccc(C(F)(F)F)cc3)CC(=O)N2Cc2ccc(F)cc2)cc1 (stereo unspecified) | 104 | 47* | 53* | 49* | 20 | 38* | 48* | tim10 confirm=27
Oc1ccc(Cl)cc1/C=N/c1nccs1 | 82 | 30 | 55* | 45* | 16 | 44* | 30
C=CCN1C(=O)c2ccc(C(=O)N(CCC)CC(=O)Nc3ccccc3C)cc2C1=O | 100 | 2 | 1 | 4 | -3 | x | x
O=C(COc1cccc(NC(=O)c2cccs2)c1)c1ccc(F)cc1 | 96 | 62* | 53* | 46* | 15 | 40* | 76* | tim10 confirm=-16
CCOC(=O)/C(=C\c1ccc(Cl)cc1)c1nc2sc(C)c(C)c2c(=O)[nH]1 | 103 | 44* | 72* | 48* | 28 | 49* | 61* | tim10 confirm=13
CC(=O)Nc1ccc(N=Cc2c(O)c(C(=O)Nc3ccccc3)cc3ccccc23)cc1 | 147 | 63* | 64* | 49* | 14 | 1 | 34 | tim10 confirm=21
SMILES | Yeast superoxide | TIM10 inh | tim23-1 inh | tim10-1 inh | NALP3 yeast inh | tim10-1 conf | tim23-1 confirm | others
O=C(N/C(=C/c1cccc([N+](=O)[O-])c1)C(=O)N1CCCCC1)c1ccco1 | 97 | 12 | 13 | 9 | 6 | x | x
COc1ccc(CNc2ccc3c(c2)ncn3-c2ccccc2OC)cc1 | 100 | 64* | 61* | 53* | 46 | 27 | 71* | tim10 confirm=62*
O=C(Cc1c(F)cccc1Cl)c1ccc(O)cc1O | 99 | 56* | 67* | 48* | 39 | 60* | 68* | tim10 confirm=58*
CN(C1=C(NC(=O)c2ccc(Cl)cc2)C(=O)c2ccccc2C1=O)c1ccccc1 | 98 | 66* | 68* | 65* | 15 | 61* | 72* | tim10 confirm=-10
COC(=O)c1cc(=O)n(-c2ccccc2)c(=Nc2ccccc2)s1 | 99 | 18 | 73* | 51* | 3 | 43* | 52*
Nn1c(SCC(=O)NCC2CCCO2)nnc1-c1ccc(OC(F)F)cc1 (stereo unspecified) | 115 | 5 | 3 | 15 | 16 | x | x
Cn1c(CNC(=O)CNC(=O)Cc2ccc(Cl)cc2)cc(=O)n(C)c1=O | 76 | -1 | -10 | -9 | 7 | x | x
Oc1ccc(Nc2nc(-c3ccccc3)nc3ccccc23)cc1 | 105 | 42* | 61* | 59* | 21 | 46* | 59* | tim10 confirm=52*
O=[N+]([O-])c1ccccc1S(=O)(=O)Nc1ccc(S(=O)(=O)Nc2nccs2)cc1 | 107 | 51* | 63* | 61* | 7 | 63* | 56* | tim10 confirm=54*
CCOc1ccccc1NC(=O)COC(=O)c1nc2nccc(C)n2n1 | 93 | -3 | 9 | 8 | -4 | x | x
FC(F)(F)c1cccc(NC(=S)Nc2ccc(Cl)c(Cl)c2)c1 | 116 | 76* | 86* | 73* | 5 | 82* | 90* | tim10 confirm=73*
CC(=O)Oc1cccc(/C=C2\Sc3ccccc3C2=O)c1 | 97 | 33 | 86* | 44* | 20 | 48* | 85*
Cc1cccc(CSc2cccc3cccnc23)c1 | 111 | 37 | 51* | 46* | 41 | 40* | 50*
S=c1[nH]nc(-c2ccccc2)n1Cc1ccccc1 | 96 | 29 | 7 | 39 | 18 | x | x
CCc1ccc(NC(=S)N(Cc2ccc(Cl)cc2)Cc2ccc(C(=O)O)cc2)cc1 | 122 | 6 | 37 | 8 | 15 | x | x
O=C(NC(=S)NC1CCCCC1)c1ccc(F)cc1 | 86 | 34 | 69* | 42* | 18 | 32* | 56*
Fc1ccc(CCNC(=S)Nc2ccc(F)c(Cl)c2)cc1 | 106 | 41* | 55* | 52* | 34 | 66* | 75* | tim10 confirm=27
S=c1[nH]nc(COc2ccccc2)n1/N=C/C(Cl)=C/c1ccccc1 | 111 | 52* | 44 | 60* | 38 | 56* | x | tim10 confirm=46*
COc1ccc(/C=C(/C(=O)Nc2ccccc2C(=O)NC(C)C)c2ccccc2)cc1 | 88 | 33 | 2 | 35 | 19 | x | x

Assay outcomes as filed in PubChem.
